Results from PubChem BioAssay (NCI).
Compounds without any hit were thinned out: in the full panel of roughly 83,000, 20% have a hit.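 48-hour exposure, single concentration, 96-well plates; percent growth endpoint where 0 means no net growth. Active: below 10.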 A number with no mark means an inactive call. Calls of active or inactive are those of the source.

Assays:
Experiment in all cases: NCI-60 one-dose screen, 48 h (100 = growth as untreated, 0 = no growth, -100 = all killed)
Conditions in all cases: 10 µM unless noted
T-47D breast = system: T-47D breast
BT-549 breast = system: BT-549 breast
MDA-MB-435 melanoma = system: MDA-MB-435 melanoma
SW-620 colon = system: SW-620 colon
MCF7 breast = system: MCF7 breast
HCT-116 colon = system: HCT-116 colon
HCC-2998 colon = system: HCC-2998 colon
KM12 colon = system: KM12 colon

SMILES | growth (T-47D breast) | growth (BT-549 breast) | growth (MDA-MB-435 melanoma) | growth (SW-620 colon) | growth (MCF7 breast) | growth (HCT-116 colon) | growth (HCC-2998 colon) | growth (KM12 colon)
CC(Cc1nnc(SCC(=O)Nc2ccc(I)cc2)n1N)c1ccccc1 (stereo not given) | 71.2% | 97.4% | 99.9% | 95.5% | 93.4% | 68.6% | 86.7% | 95.8%
CC(C)(C)OC(=O)N[C@@H](Cc1ccccc1)C(=O)N(Cc1ccccc1)C1(C(=O)NCc2ccccc2)CCN(Cc2ccccc2)CC1 | 38% | 71% | 41% | 22.9% | 25.2% | 20.9% | 47% | 18.7%
CCC1CCc2nc3sc(C(=O)Nc4cccc(C)c4)c(N)c3cc2C1 (stereo not given) | 96.9% | 86.1% | -15.9% (active) | 53.2% | 18.7% | 83.8% | 100% | 48.5%
Cc1ccc2c(c1)C(C)Cc1c(ncnc1-n1cnc3ccccc31)N2C (stereo not given) | 50.3% | -1.38% (active) | -47.9% (active) | 21.6% | 13.5% | 5.53% (active) | 17.4% | 13.8%
c1cc(-c2ccc3c(c2)OCO3)n2nccc2n1 | 88.2% | 101% | 98.2% | 105% | 89.9% | 102% | 86.9% | –
COc1ccc(C2CC(c3cccs3)=NN2c2ccc(S(=O)(=O)NC(=O)Nc3ccc(C)cc3)cc2)cc1 (stereo not given) | 78.8% | 74.2% | 61.9% | 106% | 97.1% | 85.1% | 109% | 97.4%
CCCC1OC(c2ccc(C(C)C)cc2)OCC1CC (stereo not given) | 85.7% | 102% | 105% | 112% | 94.7% | 93.9% | 103% | 107%
CCNc1nc(N2CC(=O)Nc3cc(OC)ccc32)c2ccccc2n1 | 11.6% | -22.2% (active) | -25.8% (active) | 21.5% | 3.09% (active) | -14.1% (active) | -20.8% (active) | 4.88% (active)
CCCCCCCCCCC/C=C\C[C@H](O)C/C=C1/C(=O)C=C[C@@H]1C/C=C\CCCC(=O)OC | -8.92% (active) | -14.2% (active) | -14.5% (active) | 3.33% (active) | 10.8% | -32% (active) | -46.5% (active) | -48.5% (active)
COc1cc(/C=C/C(=O)c2ccccc2O)ccc1OCCCOc1cc2c(cc1OC)C(=O)N1CCC[C@H]1C=N2 | 21.8% | -4.28% (active) | -28.9% (active) | 5.6% (active) | -15.1% (active) | 2.66% (active) | -16.7% (active) | -18.3% (active)
C=C1C(=O)O[C@H]2[C@H]1CC/C(COC(=O)NCc1cc(OC)cc(OC)c1)=C\CC[C@@]1(C)O[C@@H]21 | -8.17% (active) | -5.77% (active) | -29.1% (active) | -50.5% (active) | 0.19% (active) | -60.4% (active) | 63.8% | 45.1%
O=C(c1ccccc1)C(Cl)C(Cl)c1ccccc1 (stereo not given) | -1.59% (active) | 96.5% | 33.7% | -41.3% (active) | 9.18% (active) | 7.77% (active) | 98.1% | 81.3%
CCCn1c(=S)sc2c(Cl)nc(C)nc21 | 104% | 42.9% | 104% | 102% | 46.7% | 104% | 111% | 104%
O=C(O)c1ccc(-n2c(=O)c3ccccc3c3ccccc3c2=O)cc1 | 92.8% | 107% | 103% | 110% | 96.3% | 104% | 110% | 104%
COc1ccc([N+](=O)[O-])c(/C=C/C(=O)c2ccccn2)c1 | 91.8% | 94.2% | 94.5% | 16.9% | 67% | 1.9% (active) | 120% | 84.5%
c1ccc([P+](CCC[P+](c2ccccc2)(c2ccccc2)c2ccccc2)(c2ccccc2)c2ccccc2)cc1 | 45.2% | 75.9% | 38.6% | 85.4% | 59% | 67.5% | 48.1% | 45.5%
CN(C)C1CCC(NC2=CC(=O)C=CC2=O)CC1 (stereo not given) | 110% | 114% | 114% | 117% | 97.9% | 5.98% (active) | 126% | 108%
